Assay results published in ChEMBL document CHEMBL3433997, “St. Jude Leishmania screening dataset” (2016).

How the values were obtained:
Format in all cases: functional
[1] = target: Solute carrier family 2, facilitated glucose transporter member 1 (Homo sapiens) (UniProt P11166); assay: ST_JUDE_LEISH: Cytotoxicity at 2uM final concentration against transgenic Leishmania Mexicana promastigotes LmGLUT1 that are glucose transport deficient and complemented with the human glucose transporter GLUT1. Activity is measured by DNA content using SYBR green in vitro
Chain of Solute carrier family 2, facilitated glucose transporter member 1 (Homo sapiens) (P11166 whole entry): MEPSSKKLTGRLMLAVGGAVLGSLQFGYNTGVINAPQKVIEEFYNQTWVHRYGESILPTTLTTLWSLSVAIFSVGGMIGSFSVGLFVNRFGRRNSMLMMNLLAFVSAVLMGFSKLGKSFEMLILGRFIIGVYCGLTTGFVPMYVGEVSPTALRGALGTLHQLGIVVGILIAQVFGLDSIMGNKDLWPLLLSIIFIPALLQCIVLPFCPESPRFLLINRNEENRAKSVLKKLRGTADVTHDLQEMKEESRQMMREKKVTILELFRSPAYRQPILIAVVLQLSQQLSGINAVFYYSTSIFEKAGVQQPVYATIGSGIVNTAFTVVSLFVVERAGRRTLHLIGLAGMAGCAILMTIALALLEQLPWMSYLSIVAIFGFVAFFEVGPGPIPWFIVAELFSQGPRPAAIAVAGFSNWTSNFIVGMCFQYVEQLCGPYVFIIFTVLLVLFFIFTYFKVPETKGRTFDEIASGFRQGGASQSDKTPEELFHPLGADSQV

[2] = target: Hexose transporter 1 (Plasmodium falciparum) (UniProt O97467); assay: ST_JUDE_LEISH: Cytotoxicity at 2uM final concentration against transgenic Leishmania Mexicana promastigotes LmPfHT that are glucose transport deficient and complemented with the Plasmodium falciparum hexose transporter. Activity is measured by DNA content using SYBR green in vitro
[3] = target: Glucose transporter (Leishmania mexicana) (UniProt O61059); assay: ST_JUDE_LEISH: Cytotoxicity at 2uM final concentration against transgenic Leishmania Mexicana promastigotes LmGT2 that are glucose transport deficient and complemented with the L. Mexicana glucose transporter 2. Activity is measured by DNA content using SYBR green in vitro

Compound: CCN(CC)Cc1cccc(-c2cc3c(-c4ccc(C(=O)O)c(C(C)C)c4)ccnc3[nH]2)c1OC
- inhibition [1]: 12%
- inhibition [2]: 8.43%
- inhibition [3]: 7.3%

Compound: CS(=O)(=O)c1ccc(CCNCc2ccc(-c3ccc(CN(C(=O)C4CC(=O)c5ccccc54)C4CCN(Cc5ccccc5)CC4)cc3)nc2)cc1 (stereo unspecified)
- inhibition [1]: 1.6%
- inhibition [2]: 1.34%
- inhibition [3]: 2.34%

Compound: CCOC(=O)c1ccc(NC(=O)Nc2cccc(-c3cccc(-c4nc5ccccc5[nH]4)c3)c2)cc1
- inhibition [1]: 10.4%
- inhibition [2]: 7.84%
- inhibition [3]: 8.27%

Compound: CC(C)(C)[C@@H](Nc1ccc(C#N)c2ccccc12)C(=O)NC1(Cc2ccc(O)c(Br)c2)CCCC1
- inhibition [1]: 2.05%
- inhibition [2]: 3.09%
- inhibition [3]: -0.09%

Compound: N#Cc1cccc(C(=O)Nc2cccc(-c3ccc(CN4CCCC4)cc3)c2)c1
- inhibition [1]: 1.56%
- inhibition [2]: 2.56%
- inhibition [3]: 2.89%

Compound: CCN(CC)CCOc1ccc(NC(=O)c2oc3ccccc3c2C=Cc2ccccc2)cc1
- inhibition [1]: 4.92%
- inhibition [2]: -0.45%
- inhibition [3]: 0.81%

Compound: CCC(C)(C)c1ccc(OCCCC(=O)Nc2ccc(Cl)c([N+](=O)[O-])c2)c(C(C)(C)CC)c1
- inhibition [1]: 0.37%
- inhibition [2]: 0.79%
- inhibition [3]: 1.34%

Compound: CC(C)CCN1CCCN(Cc2cccc(C(=O)Nc3ccc(C(C)(C)C)cc3)c2)CC1
- inhibition [1]: 3.18%
- inhibition [2]: 0.18%
- inhibition [3]: 2.78%

Compound: CC1(C)N=C(N)N=C(Nc2ccc(F)c(F)c2)N1
- inhibition [1]: 0.74%
- inhibition [2]: 0.06%
- inhibition [3]: -0.02%

Compound: Cc1cccc2nc(-c3ccc(-c4cccc(NC(=O)CN5CCN(C)CC5)c4)s3)[nH]c12
- inhibition [1]: -0.82%
- inhibition [2]: -1.13%
- inhibition [3]: 2.66%

Compound: COc1cc2nc(NCCn3cccn3)nc(NCCc3ccccc3)c2cc1OC
- inhibition [1]: 7.22%
- inhibition [2]: 3.02%
- inhibition [3]: 6.96%

Compound: COc1ccc(Cn2ncc3c4c(N)nc(N)nc4ccc32)cc1OC
- inhibition [1]: 86.6%
- inhibition [2]: 82.8%
- inhibition [3]: 73%
